The source of these data is publication PMC4552634, “A New Set of Chemical Starting Points with Plasmodium falciparum Transmission-Blocking Potential for Antimalarial Drug Discovery” (PLoS ONE, 2015).

Usually % Inhibition stands for the relative decrease from the control value, in per cent.

SMILES strings stand for the structures. Out of some 13,000 compounds screened, about 3,200 (25%) showed an effect of 50% or more. Some of the results follow.

In the experiment the test system is P. falciparum stage V gametocytes. Further details: BacTiter-Glo ATP luminescence viability of purified stage V gametocytes in 384-well plates, per cent inhibition versus DMSO. The settings on record: 48 h, 5 µM; inhibitor.
Turning to `COc1cc(NC(=O)/C=C/c2cccc3cc[nH]c23)ccc1OCCN(C(C)C)C(C)C` [TCMDC-139962], the “% Inhibition” value is listed as 14.04%.
Next, `CN(C)c1ccc2c(c1)Sc1cc(N(C)C)ccc1N2C(=O)c1cccc(C(=O)O)c1` [TCMDC-124169]: 30.57%; `COc1ccc2nc(C)cc(NN=Cc3cccc(Cl)c3)c2c1` [TCMDC-142077]: 106.6%.
With `Cc1cc(NC(c2ccc(Cl)cc2)c2ccc3cccnc3c2O)no1` (centres unmarked) [TCMDC-123828], the “% Inhibition” value was determined as 23.63%.
For the molecule `O=C(NC1CCCC1)c1cc2c(=O)n3ccccc3nc2nc1NCCc1ccccc1` [TCMDC-125350], the “% Inhibition” value is recorded as 42.55%.
Next, `COc1ccccc1/C=C/C(=O)N(C)C1CCN(CCCCCNC(=O)/C=C/c2ccc(Cl)c(Cl)c2)CC1` [TCMDC-139985]: 9.126%.
Next, `CC(C)N1CCN(C(CN2CCN(CCCOc3cccc(-c4ccccc4)c3)CC2)c2ccc(F)cc2)CC1` (stereo not drawn) [TCMDC-135498]: 62.15%; `c1cc(CNCc2ccc3c(c2)OCO3)cc(-c2cccc(CNc3ccc4ncccc4c3)c2)c1` [TCMDC-140721]: -2.829%.
Under `CCCCCOc1ccc(N2C(N)=NC(N)=NC2(C)C)cc1` [TCMDC-137711] stands 13.1%.
For the molecule `COc1ccc(-c2nc(NC(=O)CS(=O)(=O)c3ccc(OC)cc3)sc2C)cc1` [TCMDC-125152], the “% Inhibition” value was found to be -0.7393%.
In the case of `Cc1cc(N[C@@H](Cc2ccccc2)C(=O)NCCCOC(C)C)nc(NCC2CCCCC2)n1` [TCMDC-134931], the “% Inhibition” value came to 30.55%.
In the case of `CC(=O)Nc1ccc(Nc2cc(C)nc(Nc3ccc(NC(C)=O)cc3)n2)cc1` [TCMDC-125764], the “% Inhibition” value was 22.75%.
As for `Cc1ccccc1C1CCN(C2CCC(NC(=O)/C=C/c3ccc(C#N)cc3)CC2)CC1` (centres unmarked) [TCMDC-133527], the “% Inhibition” value is listed as -65.01%.
Next, `O=C(Nc1ccccc1O)c1ccc(S(=O)(=O)c2ccc(Cl)cc2)cc1` [TCMDC-123689]: 47.63%.
Take `CCc1ccc(C2CCN(CCCCNC(=O)c3ccc(NC(=O)c4ccc(Cl)cc4)cc3)CC2)c(OCCO)c1` [TCMDC-138703]: the “% Inhibition” value was 131.2%.
On to `N#Cc1cncc(-c2nc3c(N4CCC(Cc5ccccc5)CC4)cccc3n2C2CCNC2)c1` (stereo not drawn) [TCMDC-133545], for which the “% Inhibition” value is 7.232%.
Under `FC(F)(F)c1ccc(-c2ccc(CNC3CCN(CCN4CCOCC4)CC3)cc2)cc1` [TCMDC-136025] stands 39%.
Regarding `O=C(Nc1cc(F)c(F)c(-c2cccnc2)c1)N1CCc2cc(Cl)c(Cl)cc21` [TCMDC-139065], the “% Inhibition” value was 25.18%.
Regarding `O=C(/C=C/c1ccc(C(F)(F)F)cc1)NCCCCCN1CCN(C(=O)Nc2ccc(Cl)cc2)CC1` [TCMDC-136095], the “% Inhibition” value is -21.7%.
Take `CS(=O)(=O)CCNc1cc(N2CCc3ncnc(Nc4ccc(OCc5cccc(F)c5)c(Cl)c4)c3C2)ncn1` [TCMDC-135477]: the “% Inhibition” value worked out at 58.91%.
Under `CCCCCCCCNCc1c(O)ccc2ccccc12` [TCMDC-137606] stands 26.15%; under `Cc1ccc(Oc2ccc(CNc3nc(Nc4cccc(F)c4)nc(Nc4cccc(F)c4)n3)cc2)cc1` [TCMDC-135138], 50.43%; under `COc1ccc(CN(C)CCCc2ccc(NC(=O)c3cccc4c(=O)c5ccccc5[nH]c34)cc2)cc1OC` [TCMDC-131963], 13.74%.
For the molecule `CC(C)CNCc1cccc(-c2ccc(CNc3ccc4ncccc4c3)cc2)c1` [TCMDC-140722], the “% Inhibition” value is 48.08%.
Take `O=C(NCCCCCN1CCCN(C(=O)Nc2ccc(F)c(C(F)(F)F)c2)CC1)C1CC1c1ccc(Cl)c(Cl)c1` (centres unmarked) [TCMDC-136254]: the “% Inhibition” value is recorded as 10.75%.
Under `CCC(C)(C)C1CCc2[nH]c3ccccc3c(=O)c2C1` (stereo not drawn) [TCMDC-125226] stands 30.2%; under `CC(C)c1sc(N2CCN(C)CC2)nc1C(=O)Nc1ccc(F)cc1C(F)(F)F` [TCMDC-134300], 32.87%.
As to `CC(=O)Nc1ncc(C(=O)Nc2cccc(-c3ccc(-c4nc5c(C)cccc5[nH]4)cc3)c2)s1` [TCMDC-136913], the “% Inhibition” value is 10.82%.
Next, `O=C(c1cc(C(=O)Nc2ccccc2F)c(=O)n(-c2ccccc2F)c1)c1cc(Cl)ccc1O` [TCMDC-123625]: 90.03%; `COCCNCc1ncsc1-c1ccc2c(Nc3ccc(Oc4ccccc4)cc3)ccnc2c1` [TCMDC-138440]: 7.654%.
Turning to `Cn1nc(-c2cccc(CN[C@@H]3CCc4ccc(O)cc43)c2)c2cnc(NCCCN3CCCC3)nc21` [TCMDC-135035], the “% Inhibition” value came out at 59.7%.
Under `CCOC(=O)c1cn(CC)c2cc(N3CCCCCC3)c(F)cc2c1=O` [TCMDC-124160] stands 58.45%; under `CCC(C)c1ccc(NC(=O)Nc2ccc(Cn3ncc(N4CCCNCC4)c(Cl)c3=O)cc2)cc1` (centres unmarked) [TCMDC-133313], -21.93%.
Under `CCC(C)OC(=O)C1=C(C)NC2=C(C(=O)CC(c3ccc(OC)c(OC)c3)C2)C1c1ccc(O)cc1` (centres unmarked) [TCMDC-125619] stands 13.43%; under `CCOc1ccc(-c2nonc2NC(=O)CC(C)C)cc1OCC` [TCMDC-125196], 42.86%.
As to `CCOc1cc(C)ccc1C1CCN(CCCCNC(=O)c2cnc(-c3ccc(C(F)(F)F)cc3)[nH]2)CC1` [TCMDC-138581], the “% Inhibition” value is listed as 5.476%.
Next, `COc1cc2nc(N(C)C)nc(Nc3ccc4c(cnn4Cc4ccccc4)c3)c2cc1OC` [TCMDC-138082]: 11.6%; `Clc1ccc(-c2cc(-c3csc(Nc4ccncc4)n3)on2)cc1` [TCMDC-135160]: -12.1%.
In the case of `CC(C)Oc1ccc(CCCON2C(N)=NC(N)=NC2(C)C)cc1` [TCMDC-131759], the “% Inhibition” value is reported as 12.88%.
As for `CCCN(CCC)CCCN(CCCN(CCC)CCC)c1cc(C)nc(Nc2ccc(Cl)cc2)n1` [TCMDC-137773], the “% Inhibition” value is reported as 63.95%.
Next, `CC(C)COc1ccc(Cl)cc1Cc1ccc(-c2nc3c(F)cccc3[nH]2)o1` [TCMDC-136661]: 74.56%.
In the case of `CCCCOc1cc(OC)c2ccccc2c1CCNCCCCNCCc1c(OCCCC)cc(OC)c2ccccc12` [TCMDC-137845], the “% Inhibition” value turned out to be 110.3%.
Next, `COc1ccc(-c2cnc(N)nc2N)cc1Cl` [TCMDC-137297]: -3.357%; `CCN(CC)CCN(Cc1ccc(-c2ccc(C(F)(F)F)cc2)cc1)C(=O)Cn1c(CCC2CCCCC2)nc(=O)c2ccccc21` [TCMDC-141056]: 47.99%; `CCCCC/C=C/C(=O)NC1CCC(CN2CCC(c3c[nH]c4ccccc34)CC2)CC1` (centres unmarked) [TCMDC-139709]: 109.3%.
`CN1CC[C@@H](Oc2cc(C(=O)NCc3ccc(Cl)c(Cl)c3)ccc2C(F)(F)F)C1` [TCMDC-136228]: the “% Inhibition” value is on record as 28.38%.
Under `CCCC(C)NC(=O)C(N)Cc1cccc(I)c1` (centres unmarked) [TCMDC-141272] stands -22.86%; under `O=C(NCC1CCN(CCN2CCC(c3cn(CCO)c4ccccc34)CC2)CC1)c1ccc(-c2ccc(C(F)(F)F)cc2)cc1` [TCMDC-138856], 114.3%.
Under `COc1ccccc1-c1cc(C(=O)N2CCN(S(=O)(=O)c3ccc(C)cc3)CC2)[nH]n1` [TCMDC-124398] stands 19.71%.
For the molecule `O=C(Nc1cccc(-c2nn3ccccc3c2-c2ccnc(Nc3ccccc3)n2)c1)c1cc(F)ccc1F` [TCMDC-135823], the “% Inhibition” value amounted to -54.26%.
For the molecule `Cc1cc(NCc2ccccc2)nc2cc(O)ccc12` [TCMDC-125297], the “% Inhibition” value was found to be 15.33%.
In the case of `NC(=O)C1CCN(Cc2ccc(-c3cccc(-c4nc5ccc(F)cc5[nH]4)c3)cc2)CC1` [TCMDC-132689], the “% Inhibition” value is listed as -35.18%.
Under `CC(C)(C(=O)Nc1ccc(N2CCC3(CCCN(CC4CC4)C3)CC2)c(Cl)c1)c1cccc(C(F)(F)F)c1` [TCMDC-134639] stands -12.77%; under `Cc1cc(NC(=O)Nc2ccc3ccn(C)c3c2)c2ccccc2n1` [TCMDC-140057], 10.89%.
For the molecule `CC(C)Oc1ccc2c(c1)OC(c1ccccc1)(C(F)(F)F)NC2=O` (stereo not drawn) [TCMDC-123633], the “% Inhibition” value stood at 28.56%.
For `CCCCCCOc1ccc(C(N)=NCc2ccccc2)c2c1CCCC2` [TCMDC-131554], the “% Inhibition” value came to 15.01%.
For `FC(F)(F)c1ccc2[nH]c(-c3cccc(-c4ccc(CNCC5CCCO5)cc4)c3)nc2c1.O=C(O)C(F)(F)F` (centres unmarked) [TCMDC-133103], the “% Inhibition” value turned out to be -16.51%.
`CCN(CC)CCCC(C)Nc1ccnc2ccc(OC)cc12.Cl.O` (stereo not drawn) [TCMDC-123888]: the “% Inhibition” value is given as 15.61%.
Next, `O=C(Nc1ccc(-c2ccccc2)s1)N[C@H]1CCN(Cc2ccc(OCCCN3CCCCC3)cc2)C1` [TCMDC-141789]: 86.03%; `CC(=O)Nc1ccc(CCNC(C)Cc2ccc(C(=O)Nc3ccc(CC(C)NCCc4cccc(Cl)c4)cc3)cc2)cc1` (centres unmarked) [TCMDC-139828]: 108.3%; `O=C(Nc1ccc(-c2cccc(-c3nc4ccc(F)cc4[nH]3)c2)cc1)Nc1ccc(F)c(F)c1F` [TCMDC-133235]: -6.689%.
Next, `CC(=O)Nc1ccc2[nH]cc(C3CCN(CCC4CCN(C(=O)/C=C/c5ccc(Cl)c(Cl)c5)CC4)CC3)c2n1` [TCMDC-140113]: -31.57%.
Next, `O=C(/C=C/c1ccc(Cl)c(Cl)c1)NCCCCCN1CCC(NC(=S)Nc2ccc(Cl)cc2)CC1` [TCMDC-135898]: 6.847%.
As to `Cn1cc(C2CCN(CCCCNC(=O)c3sc(-c4ccc(C(F)(F)F)cc4)nc3CO)CC2)c2ccccc21` [TCMDC-138778], the “% Inhibition” value was -59.88%.
Under `CCCCCC(C)N=C(Nc1ccc([N+](=O)[O-])cc1O)Nc1ccccc1Br` (centres unmarked) [TCMDC-140073] stands -48.06%.
Turning to `O=C(Nc1ccc(C(=O)OCC2CCCN3CCCCC23)cc1)c1ccc([N+](=O)[O-])cc1` (stereo not drawn) [TCMDC-124028], the “% Inhibition” value came to -7.885%.
Under `C=CCOC(=O)N1CCC(CNCc2cccc(-c3cccc(-c4nc5cc(F)ccc5[nH]4)c3)c2)C1.O=C(O)C(F)(F)F` (stereo not drawn) [TCMDC-133045] stands -22.96%.
As to `COc1ccc2[nH]cc(C3=CCN(CC4CC4C(=O)c4ccccc4)CC3)c2n1` (centres unmarked) [TCMDC-136871], the “% Inhibition” value was -1.485%.
